High-throughput results (PubChem)
aSyn 5UTR act: Activators working through SNCA 5'UTR binding (MLPCN); alpha-synuclein 5'UTR reporter, activators screen; activity score, % (tested at 7.5 µM), hits read low; 7.1% of 300,000 active; AID 1814; in the data active means activity score below about -60%
Of the large screens only hits and unclear results are named; the others gave an inactive call. The list is a sample of the results.

Cc1ccnc(NC(=O)c2ccc(S(=O)(=O)N3CCC(C)CC3)cc2)c1	aSyn 5UTR act -117.9
O=C(CSCc1ccccc1)Nc1ccc(Cl)cn1	aSyn 5UTR act -134.1
O=C(c1cccs1)N1CCC(c2ccccc2)C1 (stereo unspecified)	aSyn 5UTR act -140
Cc1cccc(-n2cc(-c3ccccc3)[nH]c2=S)c1	aSyn 5UTR act -108.1
COc1ccc(C2=Nn3c(nnc3-c3ccncc3)SC2)cc1OC	none
O=C(/C=C/c1ccco1)NCCc1ccccc1	aSyn 5UTR act -126
O=C(Nc1ccc(NC(=O)c2cccs2)c(Cl)c1)c1cccs1	aSyn 5UTR act -118
Cn1/c(=N/N=C/c2ccc(N3CCOCC3)cc2)sc2ccccc21	aSyn 5UTR act -65.2
COCCN(Cc1nc(-c2ccc(-c3ccccc3)cc2)oc1C)C(C)C	aSyn 5UTR act -215
CCC(=O)Nc1cccc(NC(=S)NC(=O)c2cccc(C)c2)c1	aSyn 5UTR act -172
Cc1cc(C)cc(Oc2ncnc3c2ncn3Cc2c(Cl)cccc2Cl)c1	none
CC(c1ccccc1)c1nnc(NC(=O)Nc2ccccc2F)s1 (stereo unspecified)	aSyn 5UTR act -95
S=c1nc[nH]c2nc[nH]c12	none
Cc1ccc(-c2ccc3c(c2)S(=O)(=O)c2ccccc2C3=O)cc1	aSyn 5UTR act -156
COc1ccc(/C=N/n2cc(-c3ccccc3)nc2N)cc1	aSyn 5UTR act -134
COc1ccc(N2C(=O)c3ccccc3NC2c2ccc(OC)c(COc3ccccn3)c2)cc1 (stereo unspecified)	aSyn 5UTR act -76.9
Cc1ccc(NC(=O)CSc2ccc(-c3ccc4c(c3)OCO4)nn2)cc1F	aSyn 5UTR act -76
Cc1nc(NC(=O)c2cncc(Br)c2)ccc1Br	aSyn 5UTR act -109
CCOc1c2ccc(C(=O)NCCc3cccs3)cc2nn1CC	aSyn 5UTR act -130
Cc1cc(N/N=C/c2ccc([N+](=O)[O-])o2)nc2ccccc12	aSyn 5UTR act -133
CC(=O)Nc1nc(COc2ccccc2)cs1	aSyn 5UTR act -137
Nc1c2c(nc3sc4c(c13)CCCC4)-c1ccccc1CC2	aSyn 5UTR act -75
C=CCn1c(=NC(=O)c2ccco2)sc2cc(C(=O)OC)ccc21	aSyn 5UTR act -76.6
Cc1cccc(C(=O)NNC(=O)c2ccc(Cl)cc2)c1O	aSyn 5UTR act -141
O=C(O)CCc1ccc(S(=O)(=O)Nc2ccccc2C(=O)NCCc2ccccc2)cc1	aSyn 5UTR act -117.8
COC(=O)c1nn(-c2ccc3c(c2)OCO3)cc1O	aSyn 5UTR act -86
O=C(Nc1nc2cc3c(cc2s1)OCCO3)c1ccc(N2C(=O)CCC2=O)cc1	aSyn 5UTR act -64.5
O=C(Nc1nnc(-c2ccccc2)s1)c1ccccc1O	aSyn 5UTR act -153
CCOC(=O)c1nn(-c2ccc(C)c(C)c2)c(=O)c2c(N)scc12	none
Cc1cc(NC(=O)c2cnn3cccnc23)no1	aSyn 5UTR act -83.2
Fc1cccc(/C=N/N=C/c2cccc(F)c2)c1	aSyn 5UTR act -62
COc1cccc2sc(Nc3nc(-c4ccncc4)cs3)nc12	none
COc1cccc(/C=C/C(=O)c2ccc3c(c2)OCCO3)c1OC	aSyn 5UTR act -306.9
O=C(CSc1nnc(-c2ccccc2Cl)o1)N1CCOCC1	aSyn 5UTR act -124
COc1cccc(NC(=O)C(=O)NCCC2CCCCN2S(=O)(=O)c2cccs2)c1 (stereo unspecified)	aSyn 5UTR act -148
COC(=O)c1cccc(N/C=C(\[N+](=O)[O-])S(=O)(=O)c2ccccc2)c1	aSyn 5UTR act -62.0
N#C/C(=N\Nc1ccc(F)cc1)C(=N)N1CCCCC1	aSyn 5UTR act -111
O=C(Nc1cccc(O)c1)c1ccc(NC(=O)C2CCCO2)cc1 (stereo unspecified)	aSyn 5UTR act -98
CCN1/C(=C/C=C/c2oc3ccc4ccccc4c3[n+]2CC)Oc2ccc3ccccc3c21	none
NS(=O)(=O)c1ccc(NC(=O)/C=C/c2cccc(Cl)c2)cc1	aSyn 5UTR act -81.1
O=[N+]([O-])/C(C(Cl)=C(Cl)Cl)=C(\Nc1ccc(F)cc1)n1cncn1	aSyn 5UTR act -102.4
COc1cc(C2Nc3cc(Cl)c(S(N)(=O)=O)cc3S(=O)(=O)N2)ccc1OCc1ccccc1 (stereo unspecified)	aSyn 5UTR act -147
COc1ccc(C2CC(c3ccccc3)=NN2C(=O)COC(=O)c2cccnc2)cc1 (stereo unspecified)	aSyn 5UTR act -62
CC1=Nn2c(nc3sc4c(c3c2=O)CCCC4)SC1	aSyn 5UTR act -142
Cc1cc(C(=O)CN2C(=O)NC(CC(C)C)C2=O)c(C)n1-c1ccccc1F (stereo unspecified)	aSyn 5UTR act -148
O=C(CSc1ccccn1)Nc1ccc2c(c1)oc1ccccc12	aSyn 5UTR act -122.4
O=C(Nc1ncccc1O)c1ccc(Oc2ccccc2)cc1	aSyn 5UTR act -198
Cc1ccc(C(=O)Nc2ccc(CN3CCS(=O)(=O)CC3)cc2)cc1C	aSyn 5UTR act -78
CCOC(=O)c1sc(-c2ccc(F)cc2)cc1N	aSyn 5UTR act -142
O=C(Nc1ccc(NC(=O)c2ccco2)c(Cl)c1)c1ccccc1	aSyn 5UTR act -99
COc1ccc(C2=Nn3c(nnc3-c3ccccc3)SC2)cc1OC	none
N#Cc1ccc(-c2csc(NC3=NCCCCC3)n2)cc1	aSyn 5UTR act -72.6
O=C1NC(=S)N/C1=C/c1cccc2ccccc12	aSyn 5UTR act -129.3
COC(=O)c1sc(NC(=O)c2oc3ccccc3c2C)nc1C	aSyn 5UTR act -142.1
O=C(CCl)NC(Cc1ccccc1)c1ccccc1 (stereo unspecified)	none
O=C(NNC(=O)c1ccc(O)cc1O)c1ccc(Cl)cc1	aSyn 5UTR act -72
O=C(c1ccc(F)cc1)n1ccc(-c2cnc(-c3ccccc3)s2)n1	aSyn 5UTR act -124
CCCCOC(=O)/C(=C/c1cn(C)c2ccccc12)NC(=O)c1ccc(OC)cc1	aSyn 5UTR act -100
NC(=S)N/N=C/c1ccc2c(c1)OCCO2	aSyn 5UTR act -76
Cc1ccc(C(=O)Nc2cccc(C(=O)N3CCOCC3)c2)cc1	aSyn 5UTR act -89
CC(C)COc1ccc(C(=O)Nc2ccc(NC(=O)c3ccco3)c(Cl)c2)cc1	aSyn 5UTR act -149
CCOC(=O)/C(N=Nc1ccc2c(c1)OCO2)=C(\C)O	aSyn 5UTR act -123
COc1cccc(OCc2cc(C(=O)N3CCNC(=O)C3Cc3ccccc3)no2)c1 (stereo unspecified)	aSyn 5UTR act -74.4
Clc1cccc(N/N=C(\Cc2nc3ccccc3[nH]2)c2ccccc2)c1	aSyn 5UTR act -102.1
C/C(=N\OCc1cccc(C(=O)O)c1)c1ccc(Cl)cc1	none
O=C(CCSc1ccc(Cl)cc1)N1CCCCCC1	aSyn 5UTR act -133
O=C1c2c(Br)c(Br)c(Br)c(Br)c2C(=O)N1c1ccccn1	aSyn 5UTR act -112.3
O=C(Nc1ccc(Cl)cc1F)c1ccccc1Br	aSyn 5UTR act -207
COc1ccccc1NC(=O)COc1ccc2c(c1)OCO2	aSyn 5UTR act -76
COc1ccc(-c2csc(Nc3cccc(C)n3)n2)cc1	aSyn 5UTR act -232
CCOc1ccccc1NC(=O)c1ccc2[nH]c(C)c(C)c2c1	aSyn 5UTR act -91
O=C(Nc1nc(-c2ccc(Cl)cc2)cs1)C1CCCO1 (stereo unspecified)	aSyn 5UTR act -90
Brc1ccc(-c2nnc(-c3cccnc3)o2)cc1	aSyn 5UTR act -143.8
CN(C)/C=N/c1cnc(C(=O)c2ccc(Cl)cc2)n1C	aSyn 5UTR act -202.0
COc1ccc(NC(=S)c2ccc3ccccc3n2)cc1	aSyn 5UTR act -70
Cc1c(C(=O)Nc2cc(F)cc(F)c2)cnn1-c1ccccc1	aSyn 5UTR act -187
CCCCC(=O)NC(c1ccccc1OC)c1ccc2cccnc2c1O (stereo unspecified)	none
CSc1ccccc1C(=O)Nc1ccc(C)c(C)c1	aSyn 5UTR act -129.6
O=C1COc2ccc(C(=O)/C=C/c3ccccc3)cc2N1	aSyn 5UTR act -113.5
O=C(Nc1nc2ccccc2[nH]1)c1ccccc1F	none
COc1ccc(/C=N/Nc2nc(Nc3ccccc3)nc(N3CCCCC3)n2)cc1OC	aSyn 5UTR act -111
